This excerpt belongs to a sample that is enriched for hits.
Pf Dd2 growth = inhibitors of Plasmodium falciparum Dd2 growth; P. falciparum Dd2 growth, SYBR Green, 72 h; Potency, µM (doses to about 28.9 µM), without a hit: top-dose activity, negative = inhibition, usual class: inhibitors; actives 4.3% (n = 120,000); active = well fitted inhibition curve with a large enough effect;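 also: plate controls were DMSO vehicle for no effect and reference drug for full effect; nearly all actives have a fitted effect of over 65% in size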
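Readout: SYBR Green fluorescence, 485 nm excitation, 535 nm emission, after ~16 h lysis at 37C. Before that, Dd2-infected red cells (2.5% hematocrit) grew 72 h with compound, 29 uM top final concentration.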
* = called active by the depositor; i = inactive; [ ] = remark or other dose. Potency is read from the fitted curve at half-maximal effect.

SMILES	Pf Dd2 growth
c1cncc(-c2ccnc(NCCCn3nccc3C3CC3)n2)c1	-28%
Cc1cc(C)n(Cc2ccc(C(=O)N3CCCCCCNC(=O)CC3)o2)n1	-25%
COc1cccc(-c2cc(C3CCN(C(=O)Nc4ccc(F)cc4)CC3)[nH]n2)c1	5.6µM*
C[S+](=O)([O-])c1ccc(-c2nc(C(=O)NCc3cccnc3)n3ccccc23)cc1	-14%
O=C([C@@H]1C[C@H](F)CN1S(=O)(=O)c1ccc(F)c(F)c1)N1CCCCC1	-16%
Cc1cccc(-c2nc3cc(C)ccc3cc2CN2CCN(CCCO)CC2)c1	i
Cc1ccc(CN(Cc2ccco2)C(=O)COc2ccc(Cl)cc2Cl)cc1	-23%
CN1CCCN(C(=O)c2ccsc2)c2ccccc21	-10%
CCc1nc2c(c(-c3ccc(Cl)cc3)n1)CN(C(=O)Cc1cccc(Cl)c1)CC2	4.5µM*
Cc1cccc(-c2nc(CCNC(=O)Cc3ccc(F)cc3)cs2)c1	i
CC(C)C1CN(c2ccc(C#N)cn2)CCC(=O)N1Cc1ccc(F)cc1 (stereo not given)	-14%
CCOc1ccc(-c2cc3nc(C4CCN(C(=O)OC(C)(C)C)CC4)c(C(=O)Nc4cc(OC)ccc4OC)cn3n2)cc1	4µM*
CN1CCc2c([nH]c3ccccc23)C12CCN(S(=O)(=O)c1cccnc1)CC2	4.5µM*
O=C(NC[C@H]1Cn2cc(-c3ccc4c(c3)OCCCO4)nc2CO1)c1ccc2c(c1)OCO2	i
CC(=O)N1CCC2(CC1)CC(CC(=O)O)CCO2 (stereo not given)	11%
CC(C)C[C@@H]1N[C@H](C(=O)NC2CC2)Cc2cn(Cc3nccn3C)c3cccc1c23	11µM*
CN(Cc1ccccn1)C(C(=O)O)c1cnn(Cc2ccccc2)c1 (stereo not given)	9%
COC1CCOC2(CCN(C(=O)COc3ccc(C)cc3)CC2)C1 (stereo not given)	-46%
COc1cccc(N2C(=O)CSC23C(=O)N(CC(=O)Nc2cc(C)ccc2C)c2ccccc23)c1 (stereo not given)	8.9µM*
O=c1c2ccccc2nc2sc(Nc3cccc(C(F)(F)F)c3)nn12	-11%
COc1ccc(CC(=O)NCCc2csc(-c3ccc(Cl)cc3)n2)cc1	-13%
COc1ccc(CNc2nc(SCc3ccccc3Cl)nc3ccccc23)cc1	i
CC(C)CCN1CCC(N2CCN(S(=O)(=O)c3ccc(F)cc3F)CC2)C1=O (stereo not given)	i
Cc1nn(C)c(C)c1C(=O)N[C@@H]1CN(S(C)(=O)=O)C[C@H]1CN(C)C	39%
O=C(c1ccccn1)N1CCC(N2CC(OCC3CC3)C23CCOCC3)CC1 (stereo not given)	-8%
SMILES	Pf Dd2 growth
COc1ccc(CN2CC3(CCN(C(=O)CCc4nc5ccccc5[nH]4)CC3)C2=O)cc1	i
Cc1csc(NC(=O)c2nc3c(o2)CCN(Cc2cccc(F)c2)CC3)n1	i
COC(=O)C1=CN(CC(=O)Nc2ccc(C(C)C)cc2)S(=O)(=O)N=C1C	122%
Cc1nc(-c2ccc(OC3CCN(C(=O)NC(C)C)C3)cc2)no1 (stereo not given)	29%[5.79 µM]
COc1ccc(C(=O)N2CCC3(CC2)OCC(C(=O)NCC(C)C)N3C(=O)c2ccc(C)cc2)cc1 (stereo not given)	i
O=C(Nc1ccc(F)cc1)Nc1csc2c1CCCC2	10µM*
CN1C(=O)C(c2ccccc2)CC12CCN(S(C)(=O)=O)CC2 (stereo not given)	-7%
CCC(C(=O)N1CCc2onc(-c3ccc(F)c(F)c3)c2C1)n1cccn1 (stereo not given)	-24%
COc1cc(C)ccc1OCCSc1nc(-c2cccc(C)c2)nc2cc(=O)[nH]n12	-1%
Cc1ccc(C)c(NC(=O)N2C[C@@H](F)C[C@H]2C(=O)N2CCc3ccccc3C2)c1	19%
O=C(c1ccc2c(c1)OCO2)N1CCCC2(C1)NC(=O)N(Cc1ccc(Cl)cc1)C2=O (stereo not given)	i
O=C(c1ccc(Cl)cc1)N1CCC2(COc3ccncc3[S+](=O)([O-])N2)C1 (stereo not given)	-12%
Cc1noc(C)c1S(=O)(=O)N1CCC2(CC1)NCCc1c2[nH]c2ccccc12	5µM*
Cc1ncc(CN2CCN(C(=O)c3cccn3C3CC3)CC(O)C2)[nH]1 (stereo not given)	-8%
COC(=O)[C@@H]1Cc2ncn(Cc3ccccc3)c2CN1S(=O)(=O)c1cccc(C(F)(F)F)c1	i
O=C(NC1CCCCC1)N1Cc2[nH]cnc2C[C@H]1c1nc(-c2ccc3ccccc3c2)no1	i
COc1ccc2cc1Nc1ccc(cc1)C[C@H](NCC1CC1)C(=O)N(C)[C@@H](C(=O)NCc1ccccc1)C2	-25%
COc1ccc(-c2nc3c(C)cccc3cc2CN2CC[C@@H](O)C2)cc1	-25%
Cc1nn2c(c1-c1ccccc1C(C)C)N(Cc1ccc(C(=O)O)cc1)CCC2	-10%[44.1 µM]
O=C(C1CC1)N1CCc2nc(-c3ccccc3)nc(-c3ccc(Cl)cc3)c2C1	i
CC(=O)Nc1ccc(CNC2(Cc3cc(CN4CCN(c5ccccc5)CC4)on3)COC2)cc1	26%
Cc1ccc(NC(=O)CN2C(=O)COc3ccc(S(=O)(=O)N4CCCCC4)cc32)cc1Cl	6%
COc1ccc(C2NC(=O)N(Cc3nc(C4CC4)no3)C3=C2C(=O)OC3)cc1 (stereo not given)	-2%
Cc1cccc(CN2CCOc3c(O)cc(-c4ccccc4C)cc3C2)n1	8.9µM*
Cc1nc(-c2cccc(S(=O)(=O)N3CCC(C(=O)NCc4ccccc4Cl)CC3)c2)no1	25%
SMILES	Pf Dd2 growth
CCn1ccc(C(=O)N2CCCCCCNC(=O)[C@@H]3CCCC[C@@H]32)n1	-12%
Cc1cc2cc(-c3c(C)noc3C)nc(N(C)CCN(C)C)c2o1	2µM*
CC(C)c1nc2c(c(-c3ccc(Cl)cc3)n1)CN([S+](=O)([O-])c1cccs1)CC2	i
CC(C)(O)CCc1cccc(C(=O)NCCNc2cccnc2)c1	-27%
O=C(NCCn1cccc1-c1nc(-c2ccc3c(c2)OCO3)no1)c1ccc(F)cc1	131%
NC(=O)[C@@H](Cc1c[nH]c2ccccc12)NC(=O)[C@@]1(O)C[C@@H](O)[C@H](O)[C@@H](NC(=O)NC2CCCCC2)C1	5%
CC(C)NC(=O)CCC[C@@H]1[C@H]2CCCN3CCC[C@@H](CN1C)[C@@H]23	7%
O=C(Nc1ccc(Cl)cc1)N1CCC2(C1)C(=O)N(CCc1ccccc1)c1ccccc12 (stereo not given)	4.5µM*
CCc1ccc(S(=O)(=O)c2cn(CC(=O)Nc3cccc(C)c3)c3ccc(Cl)cc3c2=O)cc1	i
CC1=C[C@@H](CN)[C@H](C(C)C)C[C@H]1Cc1nc2ccc(C)cc2[nH]1	10µM*
CCOC(=O)c1c(C)oc2nc(C)nc(NCC3CCN(Cc4cccc(C)c4)CC3)c12	i[5.79 µM]
CCn1cc(CN(CCOC)Cc2cccs2)ccc1=O	-9%
COc1cccc(CNC(=O)[C@@H]2C[C@@H](O)CN2C2CCN(C(=O)c3cccc(OC)c3)CC2)c1	-11%
O=C1NCCN2CC3(CCN(C(=O)NCCc4ccccc4)CC3)CC12 (stereo not given)	i
Cc1ccc(NC(=O)N(Cc2ccc3c(c2)OCO3)C2CCN(Cc3ccccc3)CC2)cc1Cl	10µM*
CCCNC(=O)N1CC[C@@H](CC(=O)O)[C@@H](CC2=NCCc3ccc(C(C)(C)C)cc32)C1	-11%[44.1 µM]
Cc1ccc(CNC(=O)CC2Sc3ncccc3N(C)C2=O)cc1 (stereo not given)	-19%

High-throughput results from PubChem BioAssay.
